Compounds without any hit were thinned out: in the full panel of roughly 83,000, 20% have a hit.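 Single-concentration screen, 48 h exposure, 96-well plates. Endpoint: percent growth. Below 10 = active.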 The source made the active and inactive calls.
These molecules were tested on EKVX NSCLC (assay: NCI-60 one-dose screen, 48 h (100 = growth as untreated, 0 = no growth, -100 = all killed)). Conditions: 10 µM unless noted.

Compound | growth
CCOC(=O)c1nn(CC(O)c2ccccc2)c(NC(=O)Nc2cccc(F)c2)c1C (configuration not stated) | 101% (inactive)
Cn1ccc(=O)nc1 | 130% (inactive)
CNCc1cccc2c1OCCOCCOCCNS(=O)(=O)c1ccc(cc1)-c1cnc(N)c(n1)C(=O)N2 | 77.4% (inactive)
C=C(C)[C@@H]1CC[C@]2(C(=O)N3CCN(C)CC3)CC[C@]3(C)[C@H](CC[C@@H]4[C@@]5(C)CC[C@H](OC(=O)c6ccccc6C(=O)O)C(C)(C)[C@@H]5CC[C@]43C)[C@@H]12 | 98.4% (inactive)
CCNc1ccc(-c2nc3ccccc3n3cccc23)cc1 | 71% (inactive)
CSc1nc(C)c([N+](=O)[O-])c(N)n1 | 102% (inactive)
O=c1cc(-c2ccccc2)[nH]c2ncc(-c3ccc(F)cc3)n12 | 87.8% (inactive)
N#Cc1cccc(C2C3=C(COC3=O)N(CCO)c3cc4c(cc32)OCO4)c1 (configuration not stated) | 51.8% (inactive)
COC(=O)c1nc(-c2ccccc2)oc1S(=O)(=O)NCC(c1ccc(Cl)cc1)N1CCOCC1 (configuration not stated) | 96.7% (inactive)
CC1(C)CC[C@]2(C(=O)N[C@H](CO)Cc3ccccc3)CC[C@]3(C)C(=CC[C@@H]4[C@@]5(C)CCCNC(C)(C)[C@@H]5CC[C@]43C)[C@@H]2C1 | 90.9% (inactive)
COc1ccc(C(=O)Cn2c(C(=O)c3ccc(OC)cc3)nc3ccccc32)cc1 | 73.3% (inactive)
COc1ccc(C2=CC(c3cc(OC)c(OC)c(OC)c3)n3ncnc3N2)cc1 (configuration not stated) | 66.7% (inactive)
COc1ccc(C(=O)Cn2c(C(=O)c3ccc(Cl)cc3)nc3ccccc32)cc1 | 90.9% (inactive)

These molecules were tested on SN12C renal in the same assay as above. Conditions: 10 µM unless noted.

Compound | growth
CCCCCN(CCCCC)CC(O)c1cc(C)c2ccc3cc(C(C)C)ccc3c2c1 (configuration not stated) | -52.9% (active)
CN(Cc1ccccc1)c1nc(Cl)c(C2CC(c3ccccc3)=NN2c2ccccc2)s1 (configuration not stated) | 103% (inactive)
COC(=O)c1ccc(NC(=O)Nc2ccc(C(=O)OC)cc2)cc1 | 78.9% (inactive)
C=C1C(=O)O[C@H]2[C@H]1CC/C(COC(=O)NCc1ccc(Cn3c(=O)sn(-c4ccc(C#N)cc4)c3=O)cc1)=C\CC[C@@]1(C)O[C@@H]21 | 50.3% (inactive)
NS(=O)(=O)c1ccc(-c2cc(-c3nnc(SCC(=O)Nc4ccc(C(=O)/C=C/c5ccc(Cl)cc5)cc4)n3-c3ccccc3)c3ccccc3n2)cc1 | 94.9% (inactive)
CO[C@H](C(=O)[C@@H](O)[C@@H](C)O)[C@@H]1Cc2cc3cc(O[C@H]4C[C@@H](O[C@H]5C[C@@H](O)[C@H](O)C(C)O5)[C@H](O)C(C)(O)O4)cc(O)c3c(O)c2C(=O)[C@H]1O[C@H]1C[C@@H](O[C@H]2C[C@@H](O[C@H]3C[C@@H](OC)[C@H](O)C(C)O3)[C@@H](O)C(C)O2)[C@H](O)C(C)O1 (some centres not stated) | 20.5% (inactive)
COc1ccc(/C=C(/C(=O)n2cnnn2)c2cc(OC)c(OC)c(OC)c2)cc1 | 42.6% (inactive)
COc1cccc(/C=N/NC(=O)c2ccccc2N2CCCC2)c1O | 78.8% (inactive)
CN1CCN(c2ccc(NC(=O)c3cncnc3Nc3ccc(OCc4cccc(F)c4)c(Cl)c3)cc2)CC1 | 63.9% (inactive)
C=C1C(=O)O[C@H]2[C@H]1CC/C(CNC(=O)c1c[nH]c3ccc(F)cc13)=C\CC[C@@]1(C)O[C@@H]21 | 47.5% (inactive)
Cc1ncc(C(=O)Nc2ccc(CN3CCN(C)CC3)c(C(F)(F)F)c2)cc1C#Cc1cnc(N)c2ncccc12 | -20.3% (active)
CCNC(=O)Oc1ccc(/C(=C(/CC)Cc2ccccc2)c2ccc(OCCN3CCCC3)cc2)cc1 | 92.7% (inactive)
CCOC(=O)c1ccccc1-c1c2ccc(=[N+](C)C)cc-2oc2cc(N(C)C)ccc12 | 7.33% (active)
O=C(Nc1ncc(Cc2ccccc2)s1)c1ccc2c(c1)OCCCO2 | 40.4% (inactive)
CCCCNc1cc(-c2cn[nH]c2-c2cc(C)cc(OC)c2)nc(-c2cccnc2)n1 | 95.3% (inactive)
C=C1CC[C@@H]2[C@](C)(COC(C)=O)[C@H](OC(C)=O)CC[C@@]2(C)[C@@H]1CC(Nc1ccc(S(=O)(=O)NC(C)=O)cc1)C1=CCOC1=O (some centres not stated) | 1.94% (active)
C/C=C(\C)C(=O)N[C@H]1C(O)C[C@]2(C)C3CC[C@@]4(C)C(CC[C@@H]4C(C)N(C)C)C3CCC2C1O (some centres not stated) | 68.1% (inactive)
O=C(O)COc1ccc(Cl)c(Cl)c1 | 114% (inactive)
NS(=O)(=O)c1ccc(C(=O)NN2C(=O)c3c(Br)c(Br)c(Br)c(Br)c3C2=O)cc1 | 97.6% (inactive)
CS(=O)(=O)c1ccc(NC(=O)c2ccccc2)nc1 | 99.1% (inactive)

Compound | growth
FC(F)(F)Oc1cccc(-c2cnc3ccc(-c4ccncc4)nn23)c1 | 13.2% (inactive)
Cc1ccc2c(-n3nc(C#N)c(C#N)c3N)cc(=O)[nH]c2c1 | 76.4% (inactive)
CCOC(=O)c1c(C)nc2c(c1N)CC(=O)N2Cc1ccc(OC)cc1 | 41.1% (inactive)
COc1cccc(CCNc2ncnc3c2ncn3Cc2nnc3c4ccccc4c(Cl)nn23)c1 | 46.9% (inactive)
C=C1C(=O)O[C@H]2[C@H]1CC/C(COC(=O)c1ccc(C(=O)O)s1)=C\CC[C@@]1(C)O[C@@H]21 | -8.57% (active)
O=S(=O)(Nc1cc(Sc2cccc3cccnc23)c(O)c2ccccc12)c1ccccc1 | 29.6% (inactive)
CCOC(=O)c1nn(CC(O)c2ccccc2)c(NC(=O)Nc2cccc(F)c2)c1C (configuration not stated) | 87.5% (inactive)
Cn1ccc(=O)nc1 | 81.5% (inactive)
CNCc1cccc2c1OCCOCCOCCNS(=O)(=O)c1ccc(cc1)-c1cnc(N)c(n1)C(=O)N2 | 19.2% (inactive)
C=C(C)[C@@H]1CC[C@]2(C(=O)N3CCN(C)CC3)CC[C@]3(C)[C@H](CC[C@@H]4[C@@]5(C)CC[C@H](OC(=O)c6ccccc6C(=O)O)C(C)(C)[C@@H]5CC[C@]43C)[C@@H]12 | 93.5% (inactive)
CCNc1ccc(-c2nc3ccccc3n3cccc23)cc1 | 78% (inactive)
CSc1nc(C)c([N+](=O)[O-])c(N)n1 | 99.1% (inactive)
O=c1cc(-c2ccccc2)[nH]c2ncc(-c3ccc(F)cc3)n12 | 88.5% (inactive)
N#Cc1cccc(C2C3=C(COC3=O)N(CCO)c3cc4c(cc32)OCO4)c1 (configuration not stated) | 44.2% (inactive)
COC(=O)c1nc(-c2ccccc2)oc1S(=O)(=O)NCC(c1ccc(Cl)cc1)N1CCOCC1 (configuration not stated) | 81.2% (inactive)
CC1(C)CC[C@]2(C(=O)N[C@H](CO)Cc3ccccc3)CC[C@]3(C)C(=CC[C@@H]4[C@@]5(C)CCCNC(C)(C)[C@@H]5CC[C@]43C)[C@@H]2C1 | 78.6% (inactive)
COc1ccc(C(=O)Cn2c(C(=O)c3ccc(OC)cc3)nc3ccccc32)cc1 | 41% (inactive)
COc1ccc(C2=CC(c3cc(OC)c(OC)c(OC)c3)n3ncnc3N2)cc1 (configuration not stated) | 38.4% (inactive)
COc1ccc(C(=O)Cn2c(C(=O)c3ccc(Cl)cc3)nc3ccccc32)cc1 | 65.1% (inactive)

Reference: PubChem BioAssay (NCI)
